Experimental data: ChEMBL document CHEMBL4513146, “CO-ADD screening of Karazin Kharkiv National University (Ukraine) compounds”
Entries with a potency or affinity are not part of this list.

Assays:
Klebsiella pneumoniae = conditions: Concentration 32 ug.mL-1;; ASSAY_TEST Inhibition of Bacterial Growth; detection method Absorption (OD600); MEDIA CAMHB; plate type 384well; NBS; CORNING #3640; time 18 hr
Candida albicans = conditions: Concentration 32 ug.mL-1; ASSAY_TEST Inhibition of Fungal Growth; detection method Absorption (OD530)
Cryptococcus neoformans = conditions: Concentration 32 ug.mL-1; ASSAY_TEST Inhibition of Fungal Growth; detection method Resazurin; Absorption (OD600-OD570); plate type 384well; NBS; CORNING #3640

Row | Structure (SMILES) | Inhibition (Klebsiella pneumoniae) [%] | Inhibition (Candida albicans) [%] | Inhibition (Cryptococcus neoformans) [%]
1 | Cc1cc(C)cc(N(Cc2ccc(F)cc2)S(=O)(=O)c2cccn3c(C)nnc23)c1 | -0.28 | 0.42 | -5.4
2 | COc1cc(NC(=O)C(C)Sc2nnc3c(=O)n(-c4ccccc4OC)ccn23)cc(OC)c1 (stereo not given) | 11.13 | 1.4 | -7.6
3 | Cc1cccc(CN(c2cccc(F)c2)S(=O)(=O)c2ccc3nncn3c2)c1 | 14.36 | 3.33 | -4.78
4 | Cc1cc(C)c(NC(=O)Cn2nc3n(C)c(=O)c4c(c(-c5ccccc5)cn4C)n3c2=O)c(C)c1 | 4.68 | 0.24 | -1.33
5 | N#Cc1cccc(NC(=O)Cn2nc3c4cc(-c5ccc(Cl)cc5)nn4ccn3c2=O)c1 | 3.5 | 20.48 | -13.1
6 | Cc1cccc(N(Cc2ccc(F)cc2)S(=O)(=O)c2cccn3c(C)nnc23)c1 | 7.81 | 3.26 | -8.62
7 | COc1ccc(NC(=O)Cn2nc3c(SC4CCCCC4)nccn3c2=O)cc1 | 11.17 | 6.08 | -26.97
8 | Cc1nnc2c(=O)n(CC(=O)Nc3ccc(C(C)C)cc3)c3ccccc3n12 | 15.67 | 5.98 | -14.04
9 | COc1ccc(NC(=O)Cn2nc3ccc(-c4ccc(Cl)cc4)nn3c2=O)cc1 | 12.68 | 0.32 | -12.45
10 | O=C(Cn1nc2ccc(Sc3ccccc3)nn2c1=O)Nc1ccc(F)c(Cl)c1 | 8.09 | 1.47 | -7.06
